For 40 compounds, morphology score and SARS-CoV-2 infection rate results are on record in the supplement of paper PMC13380429.

For the first experiment, the system named is Vero E6 infected with SARS-CoV-2. The experiment can be described thus: morphology score (similarity to uninfected cells); higher = more like uninfected cells. Conditions: 24 h.
Compound `CC1(C)OC2(C)C(O)CC1CC2O` (stereo not given) [epomediol] (10 µM) gave a morphology score of 0.173. For the compound `CC[N+](CC)(CC)CCC(O)(c1ccccc1)C1CCCCC1` (stereo not given) [tridihexethyl] (10 µM), the morphology score was -0.09. `CNc1nc(NCc2ccc(NS(C)(=O)=O)cc2Cl)cc(-c2ccccn2)n1` (10 µM) registered a morphology score of 0.193. Same read-out and setting: as for `COc1ccc(CNC(=O)/C=C/c2ccc3[nH]cc(CCN(C)C)c3c2)cc1` (10 µM), the figure is 0.155. `Cc1cc(C(=O)O)sc1C(N)C(=O)O` (stereo not given) (10 µM) came in with a morphology score of -0.0491. The compound `O=C(O)c1ccc(S(=O)(=O)N(Cc2ccc(OC(F)(F)F)cc2)c2ncc(C(F)(F)F)cc2Cl)cc1` (10 µM) showed a morphology score of 0.114. As for `COc1ccc2c(c1)/C(=C/c1cnc[nH]1)C(=O)N2` (0.833333 µM), the morphology score was -0.0607.

`O=C(c1c(F)ccc(NS(=O)(=O)N2CC[C@@H](F)C2)c1F)c1c[nH]c2ncc(-c3cnc(C4CC4)nc3)cc12` (10 µM) returned a morphology score of 0.162.

`CC[N+](CC)(CCCNC1=CC(=O)C(NCCC[N+](CC)(CC)Cc2ccccc2)=CC1=O)Cc1ccccc1` [benzoquinonium-dibromide] (10 µM) showed a morphology score of -0.00889. In turn, `CCc1cc(C(C)=O)c(O)cc1OCCCCCC(C)(C)c1nn[nH]n1` (10 µM) yielded a morphology score of 0.0736. In turn, `C[C@H](NC(=O)CNC(=O)c1cccc(Cl)c1)c1ccccc1` (10 µM) gave a morphology score of 0.0656. `CCN(CC)CCOC(=O)C1(c2ccc([N+](=O)[O-])cc2)CCCC1` [nitrocaramiphen] (10 µM) displayed a morphology score of 0.137. Consider `N#C[C@@H]1CCCN1C(=O)CNC12CC3CC(CC(O)(C3)C1)C2` [vildagliptin] (10 µM), for which the morphology score was 0.00182.

As to `CN(C)c1ccc(C(=C2C=CC(=[N+](C)C)C=C2)c2ccc(N(C)C)cc2)cc1` [crystal-violet] (10 µM), the morphology score was -0.0788.

In turn, `Cc1cc(C)c(/C=C2\C(=O)Nc3ccccc32)[nH]1` [semaxanib] (10 µM) had a morphology score of 0.208. Turning to `O=C1CCC(N2C(=O)c3ccccc3C2=O)C(=O)N1` (stereo not given) [thalidomide] (10 µM), the morphology score was -0.223. Take `Cc1ncc[nH]1` [2-methylimidazole] (10 µM): the morphology score is 0.049.

In the case of `NCC1OC(C23CC4CC(CC(C4)C2)C3)Cc2c1ccc(O)c2O` (stereo not given) (0.833333 µM), the morphology score was -0.0685.

In turn, `CCN(CC)CCOC(=O)C1(c2ccccc2)CCCC1` [caramiphen] (10 µM) displayed a morphology score of 0.145. Regarding `NCc1ccc(S(N)(=O)=O)cc1` [mafenide] (10 µM), the morphology score came out at 0.136.

The test system is the same in another experiment. Kind of experiment: SARS-CoV-2 infection rate relative to infected DMSO; higher = more infection, active = 60 or less. Conditions: 24 h.
With `CCOc1ccc(-c2ccc(Cn3c(CC(C)(C)C(=O)O)c(SC(C)(C)C)c4cc(OCc5ccc(C)cn5)ccc43)cc2)cn1` (0.833333 µM), the SARS-CoV-2 infection rate was 118% (inactive). With `COc1ccc(C2CC(c3c(O)cc(C)oc3=O)=NCCS2)c(OC)c1` (stereo not given) (10 µM), the SARS-CoV-2 infection rate was 101% (inactive). Still for that read-out and setting: as for `O=C(Nc1cccc2cccnc12)c1ccc(N2C(=O)[C@@H]3[C@H](C2=O)[C@@H]2C=C[C@H]3C2)cc1` [endo-IWR-1] (10 µM), the figure is 98.5% (inactive); as for `CC(C)c1ccc2oc3nc(N)c(C(=O)O)cc3c(=O)c2c1` [amlexanox] (10 µM), 111% (inactive); as for `CCOc1ccc2nc3cc(N)ccc3c(N)c2c1` [ethacridine-lactate-monohydrate] (10 µM), 95.5% (inactive).

For the compound `Fc1ccc(C(c2ccc(F)cc2)N2CCN(C/C=C/c3ccccc3)CC2)cc1` [flunarizine] (10 µM), the SARS-CoV-2 infection rate was 69.5% (inactive). `O=C(O)c1cc(=O)[nH]c(=O)[nH]1` [orotic-acid] (10 µM): the SARS-CoV-2 infection rate is 104% (inactive). Regarding `O=C1CC2(CCCC2)CC(=O)N1CCCCNC[C@H]1COc2ccccc2O1` (racemic) (10 µM), the SARS-CoV-2 infection rate is 108% (inactive). As to `CC(=O)c1cnc2ccc(-c3cc(Cl)c(O)c(Cl)c3)nc2c1N[C@H]1CC[C@H](CN(C)C)CC1` (0.833333 µM), the SARS-CoV-2 infection rate is 96% (inactive).

Take `COc1ccc(CCCO[C@@H](Cn2ccnc2)c2ccc(OC)cc2)cc1` (0.833333 µM): the SARS-CoV-2 infection rate was 107% (inactive). The same measure, in the same setting: next, `CC(C)C[C@@H](NC(=O)[C@H](C)NC(=O)CNC(=O)[C@@H](NC=O)C(C)C)C(=O)N[C@@H](C)C(=O)N[C@@H](C(=O)N[C@H](C(=O)N[C@@H](C(=O)N[C@@H](Cc1c[nH]c2ccccc12)C(=O)N[C@H](CC(C)C)C(=O)N[C@@H](Cc1c[nH]c2ccccc12)C(=O)N[C@H](CC(C)C)C(=O)N[C@@H](Cc1c[nH]c2ccccc12)C(=O)N[C@H](CC(C)C)C(=O)N[C@@H](Cc1c[nH]c2ccccc12)C(=O)NCCO)C(C)C)C(C)C)C(C)C` [gramicidin] (10 µM): 100% (inactive). As for `C=C(NC(=O)C(=C)NC(=O)c1csc(C2=N[C@@H]3c4csc(n4)[C@H]4NC(=O)c5csc(n5)[C@H]([C@](C)(O)[C@@H](C)O)NC(=O)[C@H]5CSC(=N5)/C(=C/C)NC(=O)[C@H]([C@@H](C)O)NC(=O)c5csc(n5)[C@]3(CC2)NC(=O)[C@H](C)NC(=O)C(=C)NC(=O)[C@H](C)NC(=O)[C@H]([C@@H](C)CC)N[C@@H]2C=Cc3c([C@H](C)O)cc(nc3[C@H]2O)C(=O)O[C@@H]4C)n1)C(N)=O` [thiostrepton] (10 µM), the SARS-CoV-2 infection rate is 92.5% (inactive). Still for that read-out and setting: as for `COc1ccc(NS(=O)(=O)c2sc3ccc(Cl)cc3c2C)cc1N1CCNCC1` (10 µM), the figure is 108% (inactive); as for `NS(=O)(=O)NCc1csc2ccccc12` (10 µM), 87.5% (inactive). On the same count and under the same terms, next, `C=Cc1cc(O)cc2nc(-c3ccc(O)c(F)c3)oc12` [prinaberel] (10 µM): 96.5% (inactive). `Nc1ccn([C@@H]2O[C@H](CO)[C@@H](O)C2(F)F)c(=O)n1` [gemcitabine] (0.833333 µM): the SARS-CoV-2 infection rate was 114% (inactive). As for `CCOc1ccc2ccccc2c1C(=O)N[C@@H]1C(=O)N2[C@@H]1SC(C)(C)[C@@H]2C(=O)O` [nafcillin] (10 µM), the SARS-CoV-2 infection rate is 112% (inactive). Take `N[C@H](Cc1cc(I)c(Oc2ccc(O)c(I)c2)c(I)c1)C(=O)O` [liothyronine-(isomer)] (10 µM): the SARS-CoV-2 infection rate is 106% (inactive). Take `Cc1coc2c1C(=O)C(=O)c1c-2ccc2c1CCCC2(C)C` [tanshinone-IIA] (10 µM): the SARS-CoV-2 infection rate was 102% (inactive). Same read-out and setting: next, `CCC(C)C(C(=O)OCC[N+](C)(CC)CC)c1ccccc1` (stereo not given) [valethamate] (10 µM): 95% (inactive); `CC1(C)OC2(C)C(O)CC1CC2O` (stereo not given) [epomediol] (10 µM): 100% (inactive). With `CC[N+](CC)(CC)CCC(O)(c1ccccc1)C1CCCCC1` (stereo not given) [tridihexethyl] (10 µM), the SARS-CoV-2 infection rate was 110% (inactive). Regarding `CNc1nc(NCc2ccc(NS(C)(=O)=O)cc2Cl)cc(-c2ccccn2)n1` (10 µM), the SARS-CoV-2 infection rate was 97.5% (inactive). With `COc1ccc(CNC(=O)/C=C/c2ccc3[nH]cc(CCN(C)C)c3c2)cc1` (10 µM), the SARS-CoV-2 infection rate was 88.5% (inactive). With `Cc1cc(C(=O)O)sc1C(N)C(=O)O` (stereo not given) (10 µM), the SARS-CoV-2 infection rate is 95% (inactive).

Turning to `O=C(O)c1ccc(S(=O)(=O)N(Cc2ccc(OC(F)(F)F)cc2)c2ncc(C(F)(F)F)cc2Cl)cc1` (10 µM), the SARS-CoV-2 infection rate is 102% (inactive). `COc1ccc2c(c1)/C(=C/c1cnc[nH]1)C(=O)N2` (0.833333 µM): the SARS-CoV-2 infection rate was 109% (inactive). For `O=C(c1c(F)ccc(NS(=O)(=O)N2CC[C@@H](F)C2)c1F)c1c[nH]c2ncc(-c3cnc(C4CC4)nc3)cc12` (10 µM), the SARS-CoV-2 infection rate was 103% (inactive). `CC[N+](CC)(CCCNC1=CC(=O)C(NCCC[N+](CC)(CC)Cc2ccccc2)=CC1=O)Cc1ccccc1` [benzoquinonium-dibromide] (10 µM): the SARS-CoV-2 infection rate was 113% (inactive). Consider `CCc1cc(C(C)=O)c(O)cc1OCCCCCC(C)(C)c1nn[nH]n1` (10 µM), for which the SARS-CoV-2 infection rate is 100% (inactive). For the compound `C[C@H](NC(=O)CNC(=O)c1cccc(Cl)c1)c1ccccc1` (10 µM), the SARS-CoV-2 infection rate was 102% (inactive).

`CCN(CC)CCOC(=O)C1(c2ccc([N+](=O)[O-])cc2)CCCC1` [nitrocaramiphen] (10 µM): the SARS-CoV-2 infection rate was 104% (inactive). As for `N#C[C@@H]1CCCN1C(=O)CNC12CC3CC(CC(O)(C3)C1)C2` [vildagliptin] (10 µM), the SARS-CoV-2 infection rate is 91% (inactive). Turning to `CN(C)c1ccc(C(=C2C=CC(=[N+](C)C)C=C2)c2ccc(N(C)C)cc2)cc1` [crystal-violet] (10 µM), the SARS-CoV-2 infection rate is 114% (inactive).

In the case of `Cc1cc(C)c(/C=C2\C(=O)Nc3ccccc32)[nH]1` [semaxanib] (10 µM), the SARS-CoV-2 infection rate was 96% (inactive). As to `O=C1CCC(N2C(=O)c3ccccc3C2=O)C(=O)N1` (stereo not given) [thalidomide] (10 µM), the SARS-CoV-2 infection rate was 104% (inactive).

As for `Cc1ncc[nH]1` [2-methylimidazole] (10 µM), the SARS-CoV-2 infection rate was 95% (inactive).

Consider `NCC1OC(C23CC4CC(CC(C4)C2)C3)Cc2c1ccc(O)c2O` (stereo not given) (0.833333 µM), for which the SARS-CoV-2 infection rate is 115% (inactive).

`CCN(CC)CCOC(=O)C1(c2ccccc2)CCCC1` [caramiphen] (10 µM): the SARS-CoV-2 infection rate was 95.5% (inactive). On to `NCc1ccc(S(N)(=O)=O)cc1` [mafenide] (10 µM), for which the SARS-CoV-2 infection rate was 91% (inactive).
